These results are taken from PubChem BioAssay (NCI).

This is part of a sample that, as a whole, favours compounds with a hit. Of some 83,000 tested, about 20% had one in any assay.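 In brief: 96-well plates, 48 h treatment, single concentration, percent growth endpoint.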 A number with no mark means an inactive call. Active and inactive are the calls of the source. Rule for the calls: active = growth percent below 10; inactive = the rest.

Common to all, as to experiment: NCI-60 one-dose screen, 48 h (100 = growth as untreated, 0 = no growth, -100 = all killed)
One test deals with HCT-15 colon. The conditions noted are these: 10 µM unless noted.
Another test concerns HT29 colon. Conditions: 10 µM unless noted.
The test system of a further test is SNB-75 CNS. Conditions: 10 µM unless noted.
A further test has as its system SNB-19 CNS. The conditions noted are these: 10 µM unless noted.
The test system of the next test is U251 CNS. The conditions noted are these: 10 µM unless noted.
The next test has as its system PC-3 prostate. Conditions: 10 µM unless noted.
Another test has as its system SK-MEL-5 melanoma. The conditions noted are these: 10 µM unless noted.
For another test, the system named is UACC-62 melanoma. The conditions noted are these: 10 µM unless noted.
For another test, the system named is LOX IMVI melanoma. The conditions noted are these: 10 µM unless noted.
The next test has as its system SK-MEL-28 melanoma. The conditions noted are these: 10 µM unless noted.
In another test the test system is SK-MEL-2 melanoma. Conditions: 10 µM.
The test system of the next test is EKVX NSCLC. The conditions noted are these: 10 µM unless noted.
A further test has as its system SN12C renal. Conditions: 10 µM unless noted.
For the next test, the system named is UO-31 renal. The conditions noted are these: 10 µM unless noted.
Another test has as its system TK-10 renal. Conditions: 10 µM unless noted.
The next test deals with ACHN renal. The conditions noted are these: 10 µM unless noted.
The test system of another test is CCRF-CEM leukemia. The conditions noted are these: 10 µM unless noted.
Another test relates to MOLT-4 leukemia. Conditions: 10 µM unless noted.
The next test has as its system CAKI-1 renal. Conditions: 10 µM unless noted.
Another test has as its system A498 renal. The conditions noted are these: 10 µM unless noted.

On to `COC(=O)c1[nH]cnc1/N=N/N(C)CCO`, for which the growth with HCT-15 colon was 109%; in the test on HT29 colon it was 108%; in the test on SNB-75 CNS, 79%; with SNB-19 CNS, 103%; in the test with U251 CNS it was 104%; in the test on PC-3 prostate, 109%. For the same molecule, the growth with SK-MEL-5 melanoma was 102%; in the test with UACC-62 melanoma it was 101%; with LOX IMVI melanoma, 101%; in the test on SK-MEL-28 melanoma, 117%; with SK-MEL-2 melanoma, 108%; in the test on EKVX NSCLC, 97.9%. The growth in the test on SN12C renal is 102%; with UO-31 renal, 84.9%; in the test with TK-10 renal, 129%; in the test on ACHN renal, 103%; in the test on CCRF-CEM leukemia it was 102%; with MOLT-4 leukemia, 85.8%.

Consider `Nc1ncnc2c1ccn2-c1cccc(NC(=O)c2ccc(N3CCOCC3)c(C(F)(F)F)c2)c1`, for which the growth is 31.5% in the test with HCT-15 colon; 38.2% with HT29 colon; 67.3% with SNB-75 CNS; 95.7% in the test on SNB-19 CNS; 39.5% with U251 CNS; 35.6% with PC-3 prostate. For the same molecule, the growth in the test on SK-MEL-5 melanoma is 41.6%; with UACC-62 melanoma, 43.4%; in the test on LOX IMVI melanoma it was 41.2%; with SK-MEL-28 melanoma, 81.2%; in the test with SK-MEL-2 melanoma, 37.7%; with EKVX NSCLC, 56%. The growth in the test with SN12C renal is 47.8%; in the test with UO-31 renal, 22%; in the test on ACHN renal it was 30.9%; with CAKI-1 renal it was 26.3%; in the test with A498 renal it was 63.3%; in the test with CCRF-CEM leukemia it was 20.5%.

Turning to `CCN1CCN(c2cc(C)nc(N(CCCNc3ccnc4cc(Cl)ccc34)Cc3ccc4c(c3)OCO4)n2)CC1`, the growth in the test with HCT-15 colon was 1.33% (active); with HT29 colon it was -12.2% (active); with SNB-75 CNS, -15% (active); with SNB-19 CNS, 16.3%; in the test with U251 CNS, -45.4% (active); in the test on PC-3 prostate, 15.8%. For the same molecule, the growth was -95.7% (active) with SK-MEL-5 melanoma; -47.8% (active) with UACC-62 melanoma; -75% (active) in the test with LOX IMVI melanoma; -73.6% (active) in the test on SK-MEL-28 melanoma; -67.9% (active) with SK-MEL-2 melanoma; 42.3% in the test on EKVX NSCLC. Moreover, the growth in the test on SN12C renal is 34.6%; with UO-31 renal, -81.9% (active); in the test with TK-10 renal, -58.2% (active); in the test with A498 renal it was 27.8%; in the test on CCRF-CEM leukemia, -18.1% (active); in the test with MOLT-4 leukemia it was -15.9% (active).

Consider `O=C1CC(c2ccc3c(c2)OCO3)c2ncn(-c3ccc(Cl)cc3)c2N1` (stereo unspecified), for which the growth in the test with HCT-15 colon was 24.2%; in the test on HT29 colon it was 10.9%; in the test on SNB-75 CNS it was 30.1%; in the test on SNB-19 CNS, 47.8%; with U251 CNS it was 21.9%; in the test with PC-3 prostate, 45.1%. Also, the growth with SK-MEL-5 melanoma was 24.8%; with UACC-62 melanoma it was 34.4%; with LOX IMVI melanoma, 51.7%; with SK-MEL-28 melanoma it was 55.4%; in the test on SK-MEL-2 melanoma, 43.4%; with EKVX NSCLC it was 68.2%. The growth in the test with SN12C renal is 56.6%; with TK-10 renal, 67.9%; with ACHN renal, 53.9%; with CAKI-1 renal, 37.1%; with CCRF-CEM leukemia, 28.2%; in the test on MOLT-4 leukemia, 32%.

Consider `N#Cc1c(-c2ccc(C(F)(F)F)cc2)cc(NCC2CCS(=O)(=O)CC2)n2c1nc1ccccc12`, for which the growth was 86.2% in the test on HCT-15 colon; 75.7% in the test on HT29 colon; 52.5% in the test with SNB-75 CNS; 83.5% in the test with SNB-19 CNS; 83.2% in the test with U251 CNS; 63.4% with PC-3 prostate. In addition, the growth in the test on SK-MEL-5 melanoma was 77.7%; in the test on UACC-62 melanoma, 80.8%; in the test on LOX IMVI melanoma, 77.5%; in the test on SK-MEL-28 melanoma, 95.8%; in the test with SK-MEL-2 melanoma, 89.7%; in the test with EKVX NSCLC, 77.5%. For the same molecule, the growth with SN12C renal is 82.3%; with TK-10 renal it was 93.1%; in the test on ACHN renal it was 86.8%; with CAKI-1 renal, 80.9%; with A498 renal it was 55.3%; in the test with CCRF-CEM leukemia, 86.2%. Besides, the growth with MOLT-4 leukemia was 74.3%.

Take `C=CC(=O)N(C)[C@H]1C[C@H]2OC(C)(C1OC)n1c3ccccc3c3c4c(c5c6ccccc6n2c5c31)C(=O)NC4` (stereo partly specified): the growth was -46.5% (active) with HCT-15 colon; 3.17% (active) with HT29 colon; -16.8% (active) in the test on SNB-75 CNS; -1.51% (active) in the test on SNB-19 CNS; -35.8% (active) in the test with U251 CNS; 17.5% with PC-3 prostate. In addition, the growth with SK-MEL-5 melanoma is -94.3% (active); in the test with UACC-62 melanoma, -28.1% (active); with LOX IMVI melanoma, -55.6% (active); with SK-MEL-28 melanoma it was 5.52% (active); in the test on SK-MEL-2 melanoma it was -24.6% (active); in the test with EKVX NSCLC, 17.9%. Besides, the growth with SN12C renal was 6.85% (active); with UO-31 renal it was -30.5% (active); in the test on TK-10 renal, -2.16% (active); in the test with ACHN renal, 12.9%; in the test with CCRF-CEM leukemia, -7.8% (active); with MOLT-4 leukemia, -40.1% (active).

Turning to `CC(=O)OC1Oc2ccccc2-c2oc(=O)c(-c3cc4ccc(N(C)C)cc4oc3=O)cc21` (stereo unspecified), the growth in the test with HCT-15 colon is 46.2%; in the test with HT29 colon, 72.4%; with SNB-75 CNS, 71.1%; with SNB-19 CNS, 48.2%; in the test with U251 CNS, 48.3%; in the test on PC-3 prostate it was 34.8%. For the same molecule, the growth in the test on SK-MEL-5 melanoma is 18.8%; in the test on UACC-62 melanoma it was 67.3%; in the test with LOX IMVI melanoma, 43.2%; in the test with SK-MEL-28 melanoma it was 103%; in the test on SK-MEL-2 melanoma, 46.7%; with EKVX NSCLC, 35.3%. In addition, the growth in the test with SN12C renal is 72%; in the test on TK-10 renal it was 12.2%; in the test on ACHN renal it was 47.4%; with CAKI-1 renal, 46.1%; with A498 renal it was 14.2%; in the test with CCRF-CEM leukemia, 6.68% (active). Further, in the test with MOLT-4 leukemia, the growth is -28.3% (active).

For `ClCc1ccc(-c2ccc(Cn3cnc4nc(Cl)nc(Cl)c43)cc2)cc1`, the growth in the test with HCT-15 colon is -5.13% (active); with HT29 colon, -8.13% (active); in the test on SNB-75 CNS, -2.49% (active); in the test with SNB-19 CNS it was 6.84% (active); in the test with U251 CNS it was -69.9% (active); with PC-3 prostate, -9.15% (active). Further, the growth in the test on SK-MEL-5 melanoma is -85.1% (active); with UACC-62 melanoma it was -20.5% (active); with LOX IMVI melanoma, -82.6% (active); with SK-MEL-28 melanoma, 1.02% (active); with SK-MEL-2 melanoma it was 65.8%; in the test on EKVX NSCLC, 82.7%. Moreover, the growth was -29.8% (active) in the test with SN12C renal; -28.4% (active) with TK-10 renal; 5.65% (active) in the test with ACHN renal; -93.6% (active) with CAKI-1 renal; -48.5% (active) with CCRF-CEM leukemia; -42.5% (active) in the test on MOLT-4 leukemia.
